Assay [1] in a line: yeast TOR pathway RPL19A-GFP modulators, primary screen, cell-based, S. cerevisiae, multiplex flow cytometry (AID 1862; in the data active = percent of DMSO control GFP below about 86%;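 note: lower values mimic rapamycin by blocking the RPL19A rise seen in DMSO cells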). Conditions: S. cerevisiae RPL19A-GFP strain, flow cytometry fluorescence, 3 h; at 10 µM; stronger effect = lower value. For orientation: A flow cytometer gives signals particle by particle.
The nature of assay [2]: modulators of MEP2-GFP levels in yeast, primary screen, S. cerevisiae, multiplex flow cytometry (AID 1867;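 active = GFP response, as percent of the DMSO control, above the screen-wide mean plus 3 SD, about 139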;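 note: median GFP channel fluorescence of barcode-gated MEP2-GFP cells measured by flow cytometry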). Conditions: S. cerevisiae MEP2-GFP strain, 3 h, at 10 µM, stronger effect = higher value, 100% means same as DMSO wells.
Assay [3] in a line: modulators of CIT2-GFP expression in yeast, primary screen, S. cerevisiae, GFP fusion, multiplex flow cytometry (AID 1870;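 active = percent response above a set limit, the screen-wide mean plus 3 SD, cut at about 130% in these data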;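 note: barcoded CIT2-GFP strain pooled with four other GFP strains with rapamycin as positive control; median GFP fluorescence per well over plate mean of DMSO wells so 100% = DMSO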). Conditions: 3 h, at 10 µM, stronger effect = higher value.
Assay [4] is described as follows: modulators of LAP4-GFP expression in yeast, primary screen, S. cerevisiae, multiplex flow cytometry (AID 1873;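 active = GFP signal, as percent of the solvent control, above the screen mean plus 3 SD, about 149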). Conditions: 3 h, at 10 µM, stronger effect = higher value.
A short description of assay [5]: modulators of AGP1-GFP expression in yeast TOR pathway, primary screen, cell-based, multiplex flow cytometry, S. cerevisiae (AID 1887;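 active = GFP signal above the screen-wide mean plus 3 SD, that is over about 124.5% of the solvent control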;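 note: AGP1-GFP fusion strain of S. cerevisiae within a five-strain barcoded multiplex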). Conditions: 3 h, at 10 µM, stronger effect = higher value.
Assay [6] can be described thus: inhibitors of CD8+ T cell-vesicle binding, pilot screen, LFA-1/ICAM-1 modulator project, MLPCN validation set, flow cytometry (AID 2523;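 active = response below a set limit, under 55% cells CD8-positive and vesicle-bound, and CD8 cells' 90th-percentile brightness under 279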;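 for vesicle binding response: mean PE anti-B7-1 fluorescence of CD8+ cells relative to row control; 100% = QL9-loaded vesicles with DMSO vehicle in the same plate row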). Conditions: 2C mouse CD8+ T cells, at 7 µM, stronger effect = lower value; double positive events: measured here: CD8+/vesicle+ event percentage.
In assay [7] the target is Integrin beta-1 (Homo sapiens) + Integrin alpha-4 (Homo sapiens) (UniProt P13612+P05556). In words: inhibition of HUTS-21 binding to VLA-4, pilot screen, VLA-4 allosteric modulator project, U937 cells, HUTS-21 mAb, flow cytometry, validation set (AID 2674).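 Note: antibody binding induced by the VLA-4 ligand LDV present at three times its Kd; 0% = LDV ligand with antibody and no compound and 100% = antibody without LDV.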 Conditions: HUTS-21 LIBS mAb binding, at 6.7 µM, stronger effect = higher value, binding induced by LDV ligand.
Assay [8] is described as follows: superoxide lowering in aged yeast cells, pilot screen, validation compound set (AID 2706;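 active = superoxide response below 65% of plate, a cut near 3 SD across the whole screen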;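 note: yeast exposed to compound for one week at 30 degrees C before staining; 100% = mean of all compound wells on the same plate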). Conditions: S. cerevisiae aging, superoxide DHE fluorescence; at 10 µM; stronger effect = lower value.
Assay [9] addresses Beta-adrenergic receptor kinase 1 (Homo sapiens) (UniProt P25098). Put plainly: GRK2 binders displacing RNA aptamer, biochemical, validation, human GRK2, bead flow cytometry (AID 488806;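 active = aptamer binding inhibition above 30%, about 3 SD of noise from non-fluorescent compounds; inactive = inhibition at or below 30%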). Conditions: bead-bound GRK2, FAM-aptamer displacement, at 10 µM, stronger effect = higher value.
The target in assay [10] is Beta-2 adrenergic receptor (Homo sapiens) (UniProt P07550). In words: beta2AR agonists driving receptor internalization, pilot screen, cell-based, FAP fluorogen, flow cytometry, validation set (AID 504459;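 active = percent response above 42, roughly 3 SD of non-fluorescent test compounds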;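 note: agonist-driven loss of surface beta2AR via internalization measured by FAP dye flow cytometry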). Conditions: Am2.2-beta2AR cells, FAP surface receptor flow cytometry; at 10 µM; stronger effect = higher value.
For assay [11], the target named is AP-2 complex subunit beta (Homo sapiens) (UniProt P63010). In words: inhibitors of arrestin peptide binding to AP2, pilot screen, biochemical, validation set, GST-AP2 beads, flow cytometry (AID 504541;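 active = inhibition above 54%, about 3 SD of non-fluorescent compounds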;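 note: AP2 carries R879A mutation and is captured from E. coli lysate; bead-bound FITC arrestin peptide fluorescence measuring arrestin peptide binding to AP2; 0% = DMSO wells and 100% = excess unlabeled arrestin peptide control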). Conditions: FITC arrestin peptide, at 10 µM, stronger effect = higher value, AP2 beta2 appendage fragment, R879A mutant.
Assay [12] in a line: yeast V-ATPase proton transport modulators, S. cerevisiae, pHLuorin, HTS validation (AID 504600; in the data active = response above about 15%;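 note: plate controls were DMSO for no effect and reference compound for full effect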). Conditions: S. cerevisiae pHLuorin cytosolic pH, at 10 µM, stronger effect = higher value.
Assay [13] relates to anti-desmoglein-3 scFv antibody binding to human DSG3. Put plainly: inhibitors of anti-DSG3 scFv binding to DSG3, pilot screen, biochemical, validation compound set, bead-based, flow cytometry (AID 588368;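 active = binding below the plate cutoff, the plate median minus 3 SD, with a reading above zero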;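 note: signal is the median channel fluorescence of bead-bound GFP antibody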). Conditions: Protein G beads, DSG3-Fc, scFv-GFP binding, at 10 µM, stronger effect = lower value.
Assay [14] is described as follows: inhibitors of fungal efflux pumps CDR1, CDR2, MDR1, pilot screen, validation compound set, multiplex, phenotypic (AID 588506;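 active = efflux inhibition above 0.42, the validation set average plus 4 SD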;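 note: Nile Red retained in cells so higher fluorescence means more efflux inhibition; 0 = negative control wells and 1 = enniatin B 25 µM full block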). Conditions: S. cerevisiae pump-expressing triplex, Nile Red efflux flow cytometry; at 10 µM; stronger effect = higher value; the pumps come from Candida albicans.
Assay [15] addresses ATP-binding cassette sub-family B member 6 (Homo sapiens) (UniProt Q9NP58). In words: ABCB6 transporter inhibitors, pilot screen, K562-ABCB6 cells, flow cytometry, validation set (AID 588550;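 active = inhibition above the screen-wide mean plus 3 SD, about 51%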;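 note: 0% = DMSO wells and 100% = benzethonium chloride 70 µM positive control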). Conditions: K562-ABCB6 porphyrin accumulation, 1 h, at 10 µM, stronger effect = higher value.
Assay [16] in a line: promoters of myeloid differentiation in arrested cells, primary screen, cell-based, GFP/MAC1 double positive, flow cytometry, validation set (AID 588685;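 active = differentiation response of at least 50%, scaled between solvent and reference control, from cells with both markers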;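 note: compound exposure lasts four days before antibody staining and flow analysis; 0% = DMSO wells and 100% = 5 µM fulvestrant positive control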). Conditions: ER-HoxA9 marrow cells, stronger effect = higher value, normalized: vehicle 0, fulvestrant 100.

Experimental findings from PubChem BioAssay are described below.

Records with an inconclusive call do not appear. Calls of active or inactive are those of the source.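 Rule for the calls, unless noted: active = inhibition above 50%, about 3 SD of the validation set; inactive = the rest.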

Chain of AP-2 complex subunit beta (Homo sapiens) (P63010 whole entry, looked up, the tested form may be a part, one chain of several): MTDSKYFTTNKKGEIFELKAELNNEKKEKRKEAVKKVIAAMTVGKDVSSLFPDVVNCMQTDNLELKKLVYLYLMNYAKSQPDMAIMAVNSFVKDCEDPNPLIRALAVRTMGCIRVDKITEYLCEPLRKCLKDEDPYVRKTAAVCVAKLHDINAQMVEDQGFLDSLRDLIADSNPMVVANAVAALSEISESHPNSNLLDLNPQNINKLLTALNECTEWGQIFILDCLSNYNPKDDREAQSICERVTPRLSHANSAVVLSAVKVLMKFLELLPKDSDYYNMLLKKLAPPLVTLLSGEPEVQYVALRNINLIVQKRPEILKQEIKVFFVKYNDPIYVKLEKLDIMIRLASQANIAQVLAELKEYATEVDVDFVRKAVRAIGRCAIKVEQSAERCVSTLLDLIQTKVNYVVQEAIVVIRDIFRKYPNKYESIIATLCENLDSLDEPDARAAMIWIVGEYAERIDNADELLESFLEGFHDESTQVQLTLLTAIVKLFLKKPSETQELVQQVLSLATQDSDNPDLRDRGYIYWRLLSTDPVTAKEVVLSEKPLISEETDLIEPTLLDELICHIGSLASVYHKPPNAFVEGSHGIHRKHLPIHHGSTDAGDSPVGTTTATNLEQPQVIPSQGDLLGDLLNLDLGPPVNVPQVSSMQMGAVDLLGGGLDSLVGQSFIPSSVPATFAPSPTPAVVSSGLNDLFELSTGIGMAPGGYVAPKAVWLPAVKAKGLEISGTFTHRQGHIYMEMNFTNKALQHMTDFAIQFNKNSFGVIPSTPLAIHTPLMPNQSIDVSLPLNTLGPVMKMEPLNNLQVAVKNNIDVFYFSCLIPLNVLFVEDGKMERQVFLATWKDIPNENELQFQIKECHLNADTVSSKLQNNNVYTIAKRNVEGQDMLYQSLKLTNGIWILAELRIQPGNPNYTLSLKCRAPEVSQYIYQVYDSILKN
Chain of Beta-adrenergic receptor kinase 1 (Homo sapiens) (P25098 whole entry, looked up): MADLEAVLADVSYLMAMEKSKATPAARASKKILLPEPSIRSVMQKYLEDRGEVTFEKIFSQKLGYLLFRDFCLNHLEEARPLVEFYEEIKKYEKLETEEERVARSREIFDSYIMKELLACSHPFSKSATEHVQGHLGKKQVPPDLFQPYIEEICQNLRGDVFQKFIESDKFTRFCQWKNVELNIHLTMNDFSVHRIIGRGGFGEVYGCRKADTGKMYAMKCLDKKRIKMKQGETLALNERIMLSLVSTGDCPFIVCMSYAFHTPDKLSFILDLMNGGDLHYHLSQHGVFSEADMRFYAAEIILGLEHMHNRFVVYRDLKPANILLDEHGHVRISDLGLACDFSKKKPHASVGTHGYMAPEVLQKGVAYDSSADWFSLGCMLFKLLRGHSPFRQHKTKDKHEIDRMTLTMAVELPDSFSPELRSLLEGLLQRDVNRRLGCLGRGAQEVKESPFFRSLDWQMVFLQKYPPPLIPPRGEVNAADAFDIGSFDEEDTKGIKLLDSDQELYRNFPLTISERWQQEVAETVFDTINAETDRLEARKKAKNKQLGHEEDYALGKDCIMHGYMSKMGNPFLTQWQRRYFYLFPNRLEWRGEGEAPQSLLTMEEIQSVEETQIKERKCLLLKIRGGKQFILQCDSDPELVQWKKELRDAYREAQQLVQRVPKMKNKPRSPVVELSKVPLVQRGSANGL
Chain of ATP-binding cassette sub-family B member 6 (Homo sapiens) (Q9NP58 whole entry, looked up): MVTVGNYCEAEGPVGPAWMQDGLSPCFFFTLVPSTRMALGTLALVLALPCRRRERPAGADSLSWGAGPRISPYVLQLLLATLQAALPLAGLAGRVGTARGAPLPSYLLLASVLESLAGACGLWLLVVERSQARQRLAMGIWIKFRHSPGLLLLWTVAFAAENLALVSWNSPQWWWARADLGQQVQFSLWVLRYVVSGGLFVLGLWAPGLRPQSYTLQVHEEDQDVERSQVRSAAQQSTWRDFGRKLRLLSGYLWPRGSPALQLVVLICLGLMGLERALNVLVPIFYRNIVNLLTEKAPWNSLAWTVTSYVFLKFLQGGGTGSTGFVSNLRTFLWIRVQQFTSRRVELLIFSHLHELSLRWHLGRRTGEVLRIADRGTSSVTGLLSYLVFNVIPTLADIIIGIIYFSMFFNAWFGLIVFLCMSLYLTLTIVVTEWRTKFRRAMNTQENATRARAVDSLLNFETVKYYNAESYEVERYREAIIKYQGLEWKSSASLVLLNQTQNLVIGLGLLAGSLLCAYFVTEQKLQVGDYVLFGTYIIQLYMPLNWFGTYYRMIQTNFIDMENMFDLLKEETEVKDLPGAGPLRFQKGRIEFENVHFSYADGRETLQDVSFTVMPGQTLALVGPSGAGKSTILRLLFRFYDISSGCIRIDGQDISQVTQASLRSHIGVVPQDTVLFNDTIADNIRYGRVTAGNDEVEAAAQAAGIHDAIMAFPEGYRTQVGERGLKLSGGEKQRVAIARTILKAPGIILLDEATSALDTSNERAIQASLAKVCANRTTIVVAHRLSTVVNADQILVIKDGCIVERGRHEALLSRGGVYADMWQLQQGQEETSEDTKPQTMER
Chain of Beta-2 adrenergic receptor (Homo sapiens) (P07550 whole entry, looked up): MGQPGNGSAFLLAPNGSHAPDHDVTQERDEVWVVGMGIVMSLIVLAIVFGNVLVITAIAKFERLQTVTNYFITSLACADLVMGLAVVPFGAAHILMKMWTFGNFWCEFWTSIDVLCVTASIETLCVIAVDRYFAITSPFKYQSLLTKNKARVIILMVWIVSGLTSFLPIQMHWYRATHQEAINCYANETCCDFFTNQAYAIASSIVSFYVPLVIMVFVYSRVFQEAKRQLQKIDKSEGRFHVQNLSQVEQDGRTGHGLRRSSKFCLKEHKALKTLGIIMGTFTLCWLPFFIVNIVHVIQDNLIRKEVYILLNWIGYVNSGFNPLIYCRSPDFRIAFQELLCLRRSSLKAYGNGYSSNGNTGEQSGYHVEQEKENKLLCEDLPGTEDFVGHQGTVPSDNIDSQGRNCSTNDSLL
Chain of Integrin beta-1 (Homo sapiens) + Integrin alpha-4 (Homo sapiens) (P05556 whole entry, looked up): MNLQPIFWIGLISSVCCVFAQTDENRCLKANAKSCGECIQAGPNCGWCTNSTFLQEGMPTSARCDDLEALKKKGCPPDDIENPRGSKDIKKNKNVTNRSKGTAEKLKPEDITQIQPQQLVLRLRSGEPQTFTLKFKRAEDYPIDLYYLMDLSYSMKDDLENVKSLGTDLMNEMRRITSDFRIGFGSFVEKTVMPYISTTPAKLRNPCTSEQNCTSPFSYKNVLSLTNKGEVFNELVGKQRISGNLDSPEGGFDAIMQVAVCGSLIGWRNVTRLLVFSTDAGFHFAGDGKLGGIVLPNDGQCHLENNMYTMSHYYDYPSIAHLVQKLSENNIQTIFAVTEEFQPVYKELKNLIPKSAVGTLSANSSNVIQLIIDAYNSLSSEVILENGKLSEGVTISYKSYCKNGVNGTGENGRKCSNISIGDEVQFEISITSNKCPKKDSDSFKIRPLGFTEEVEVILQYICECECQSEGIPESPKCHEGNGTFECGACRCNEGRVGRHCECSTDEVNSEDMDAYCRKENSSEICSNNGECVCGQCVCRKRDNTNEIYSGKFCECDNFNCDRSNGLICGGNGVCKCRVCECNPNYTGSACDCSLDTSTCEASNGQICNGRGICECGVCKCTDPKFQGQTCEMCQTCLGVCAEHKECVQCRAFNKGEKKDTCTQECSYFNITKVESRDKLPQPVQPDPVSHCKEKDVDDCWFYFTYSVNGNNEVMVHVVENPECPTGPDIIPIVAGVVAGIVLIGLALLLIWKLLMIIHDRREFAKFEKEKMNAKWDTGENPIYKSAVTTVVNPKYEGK
Chain of Integrin beta-1 (Homo sapiens) + Integrin alpha-4 (Homo sapiens) (P13612 whole entry, looked up): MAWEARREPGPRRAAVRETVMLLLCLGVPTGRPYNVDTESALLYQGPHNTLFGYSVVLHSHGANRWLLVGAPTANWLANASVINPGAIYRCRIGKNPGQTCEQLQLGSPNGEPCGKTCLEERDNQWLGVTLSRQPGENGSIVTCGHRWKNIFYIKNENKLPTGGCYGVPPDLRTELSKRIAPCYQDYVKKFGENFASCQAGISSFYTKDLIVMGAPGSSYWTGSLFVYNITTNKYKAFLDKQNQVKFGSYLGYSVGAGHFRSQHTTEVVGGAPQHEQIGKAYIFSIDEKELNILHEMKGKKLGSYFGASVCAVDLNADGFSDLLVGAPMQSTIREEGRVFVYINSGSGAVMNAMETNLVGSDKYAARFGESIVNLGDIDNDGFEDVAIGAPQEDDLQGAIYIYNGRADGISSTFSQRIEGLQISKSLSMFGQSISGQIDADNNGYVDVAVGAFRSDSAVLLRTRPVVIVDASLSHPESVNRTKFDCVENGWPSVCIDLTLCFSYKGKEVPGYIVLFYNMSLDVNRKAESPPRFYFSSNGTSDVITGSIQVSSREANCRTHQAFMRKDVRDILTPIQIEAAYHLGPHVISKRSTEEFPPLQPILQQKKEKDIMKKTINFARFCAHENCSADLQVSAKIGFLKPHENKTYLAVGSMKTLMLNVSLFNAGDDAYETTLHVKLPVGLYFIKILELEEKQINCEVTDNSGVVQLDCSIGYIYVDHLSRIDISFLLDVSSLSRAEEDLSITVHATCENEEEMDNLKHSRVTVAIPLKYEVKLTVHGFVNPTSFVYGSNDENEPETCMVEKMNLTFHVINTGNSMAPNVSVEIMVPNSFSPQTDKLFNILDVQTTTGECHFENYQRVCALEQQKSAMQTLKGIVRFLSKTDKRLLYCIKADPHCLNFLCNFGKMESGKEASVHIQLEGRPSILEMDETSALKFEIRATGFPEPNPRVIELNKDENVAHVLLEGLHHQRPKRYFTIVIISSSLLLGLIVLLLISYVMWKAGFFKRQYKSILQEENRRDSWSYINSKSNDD

In general, inhibition refers to the drop in the measured response relative to a control, in per cent. As for `COC(=O)CSc1nc2ccc(N)cc2s1`, the percent of DMSO control GFP in assay [1] is 104% (inactive). For the same compound, the GFP response vs DMSO is 103% (inactive) in assay [2] and 95.3% (inactive) in [4]. In assay [3], the percent response of DMSO control was 104% (inactive). Moreover, the GFP response, % of DMSO in assay [5] was 97.8% (inactive). This compound also displayed a double positive events in [6] of 64.4%. In assay [6], the vesicle binding response is 189% (inactive). For the same compound, the inhibition is -3.57% (inactive) in [7], 4.01% (inactive) in assay [11] and -5% (inactive) in [15]. Moreover, the superoxide response (% of plate) in assay [8] was 110% (inactive). In addition, the aptamer binding inhibition in assay [9] was -1% (inactive). For the same compound, the response in [10] is 5.1% (inactive); in [12], -1.65% (inactive). Also, the binding (% of control) in [13] was 92% (inactive). For the same compound, the efflux inhibition (fraction of control) in [14] was 0.02 (inactive). Also, the differentiation response in assay [16] was 12% (inactive).

Consider `Cn1c(=O)[nH]c(=O)c2c1nc(NCc1ccco1)n2CCCc1ccccc1`, for which the percent of DMSO control GFP in assay [1] is 101% (inactive). In addition, the results for the GFP response vs DMSO in assay [2] and in assay [4] were 101% (inactive) and 90.1% (inactive), respectively. In addition, the percent response of DMSO control in [3] is 100% (inactive). The GFP response, % of DMSO in assay [5] is 105% (inactive). The double positive events in assay [6] was 62.6%. Moreover, the vesicle binding response in assay [6] is 36.6% (inactive). The inhibition in assay [7] is -2.53% (inactive); in assay [11] it was 9.94% (inactive); in assay [15], -1% (inactive). Besides, in assay [8], the superoxide response (% of plate) was 103% (inactive). Further, the aptamer binding inhibition in assay [9] is 5% (inactive). In addition, the response in [10] is -5.62% (inactive); in [12], 0.19% (inactive). Also, the binding (% of control) in [13] was 97.2% (inactive). For the same compound, in assay [14], the efflux inhibition (fraction of control) is -0.07 (inactive). In assay [16], the differentiation response was -3.67% (inactive).

Turning to `COc1ccc(C2c3c(n[nH]c3C)CC(C)(O)C2C(C)=O)cc1OC` (stereo not given), the percent of DMSO control GFP in [1] was 87.3% (inactive). Also, the GFP response vs DMSO in assay [2] was 129% (inactive); in assay [4], 76.5% (inactive). In addition, the percent response of DMSO control in assay [3] was 97.9% (inactive). Further, in assay [5], the GFP response, % of DMSO was 90.3% (inactive). In addition, the double positive events in assay [6] turned out to be 67.8%. For the same compound, the vesicle binding response in [6] is 58.4% (inactive). For the same compound, the values for the inhibition in assay [7], in assay [11] and in [15] were 10.3% (inactive), -0.31% (inactive) and 7% (inactive), respectively. The superoxide response (% of plate) in [8] is 106% (inactive). For the same compound, the aptamer binding inhibition in assay [9] was 4% (inactive). In addition, the response was -2.94% (inactive) in [10] and 0.84% (inactive) in assay [12]. Also, the binding (% of control) in assay [13] is 103% (inactive). Further, the efflux inhibition (fraction of control) in assay [14] was -0.13 (inactive). In addition, the differentiation response in [16] is 13.1% (inactive).

In the case of `Cc1cc(OCC(=O)C(C)(C)C)c2c(C)c(C)c(=O)oc2c1`, in [1], the percent of DMSO control GFP is 102% (inactive). Besides, the figures for the GFP response vs DMSO in [2] and in [4] were 103% (inactive) and 118% (inactive), respectively. For the same compound, in assay [3], the percent response of DMSO control is 94.8% (inactive). The GFP response, % of DMSO in assay [5] was 98.8% (inactive). Further, the double positive events in assay [6] worked out at 60.4%. In addition, the vesicle binding response in [6] was 213% (inactive). For the same compound, the inhibition in assay [7] is 2.3% (inactive); in assay [11] it was 27.4% (inactive); in [15] it was 3% (inactive). Further, the superoxide response (% of plate) in assay [8] was 102% (inactive). In addition, in [9], the aptamer binding inhibition was 7% (inactive). In addition, the response in assay [10] is -4.14% (inactive); in assay [12], -7.2% (inactive). The binding (% of control) in assay [13] is 101% (inactive). Moreover, the efflux inhibition (fraction of control) in assay [14] is 0.26 (inactive). Further, in assay [16], the differentiation response was 4% (inactive).

Turning to `COc1ccc(S(N)(=O)=O)cc1C(N)=O`, the percent of DMSO control GFP in assay [1] was 100% (inactive). The GFP response vs DMSO was 105% (inactive) in assay [2] and 101% (inactive) in [4]. For the same compound, the percent response of DMSO control in assay [3] was 97.8% (inactive). For the same compound, the GFP response, % of DMSO in assay [5] is 97% (inactive). Besides, the double positive events in assay [6] was found to be 62%. In addition, in [6], the vesicle binding response was 195% (inactive). Moreover, the results for the inhibition in assay [7], in assay [11] and in [15] were -0.45% (inactive), 13.4% (inactive) and 11% (inactive), respectively. In assay [8], the superoxide response (% of plate) is 106% (inactive). Also, in [9], the aptamer binding inhibition is 0% (inactive). In addition, the response in assay [10] was 1.47% (inactive); in [12], -1.59% (inactive). Further, the binding (% of control) in assay [13] was 91.1% (inactive). Moreover, in assay [14], the efflux inhibition (fraction of control) was 0.02 (inactive). Further, the differentiation response in assay [16] was -4.64% (inactive).
